Screens as filed in PubChem BioAssay.
PAFAH2 inh: PAFAH2 enzyme inhibitors, primary screen, biochemical, fluorescence polarization, human. Platelet-activating factor acetylhydrolase 2, cytoplasmic (Homo sapiens), Q99487. recombinant PAFAH2, FP-rhodamine activity probe. inhibition, % at 3.39 µM. 340,000 compounds, 0.99% hits;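 active = inhibition above the mean over all tested compounds plus 3 SD, cut at about 30% in these data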;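 also: inhibitors block probe labeling of enzyme so polarization drops; 0% = enzyme with DMSO and 100% = wells lacking PAFAH2 protein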
Fam108B inh: mouse Fam108B serine hydrolase inhibitors, primary screen, counter-screen for RBBP9 inhibitor project, biochemical, fluorescence polarization | recombinant Fam108B, FP-Rh probe fluorescence polarization | inhibition, % at 9.51 µM | 300,000 compounds, 0.33% hits | AID 1947, 2009;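 active = inhibition above the screen mean inhibition plus 3 SD, computed separately per campaign, cut at about 18% in these data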;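 also: inhibitors lower polarization as less probe binds the enzyme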
pPAFAH FP inh: pPAFAH enzyme inhibitors, primary screen, biochemical, fluorescence polarization, human; Platelet-activating factor acetylhydrolase (Homo sapiens), Q13093; recombinant pPAFAH, FP-rhodamine probe fluorescence polarization; inhibition, % at 3.39 µM; 330,000 compounds, 1.5% hits;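 active = inhibition above the mean inhibition across the screen plus 3 SD, cut at about 25% in these data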;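 also: inhibitors block binding of the rhodamine activity-based probe so polarization drops; 0% = enzyme with DMSO and 100% = wells lacking pPAFAH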
PAFAH1B2 FP inh: PAFAH1B2 enzyme inhibitors, primary screen, biochemical, fluorescence polarization, human; recombinant PAFAH1B2, FP-rhodamine activity probe; 340,000 compounds, 1.2% hits; Platelet-activating factor acetylhydrolase IB subunit alpha2 (Homo sapiens), P68402; inhibition, % at 3.39 µM;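 active = inhibition above the mean of all tested compounds plus 3 SD, cut at about 24% in these data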;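 also: 0% = enzyme with DMSO and 100% = wells lacking PAFAH1B2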
Target sequence (P68402 whole entry, looked up): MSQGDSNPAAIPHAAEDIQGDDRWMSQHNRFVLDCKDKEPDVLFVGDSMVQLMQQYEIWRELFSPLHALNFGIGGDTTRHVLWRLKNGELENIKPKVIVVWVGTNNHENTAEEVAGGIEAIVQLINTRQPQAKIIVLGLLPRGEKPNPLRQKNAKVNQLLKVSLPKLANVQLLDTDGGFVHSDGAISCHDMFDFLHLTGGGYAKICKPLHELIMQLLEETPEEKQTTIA
PAFAH1B3 inh: PAFAH1B3 enzyme inhibitors, primary screen, biochemical, fluorescence polarization, human. 340,000 compounds, 0.28% hits. inhibition, % at 3.39 µM. recombinant PAFAH1B3, FP-rhodamine probe. Platelet-activating factor acetylhydrolase IB subunit alpha1 (Homo sapiens), Q15102;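 active = inhibition above the screen-wide average of all tested compounds plus 3 SD, cut at about 25% in these data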;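 also: 0% = enzyme with DMSO only and 100% = wells lacking PAFAH1B3 protein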
PME-1 primary: PME-1 inhibitors via competitive probe labeling, primary screen, biochemical, fluorescence polarization, FP-Rh probe, HTS | recombinant PME-1 | 320,000 compounds, 0.53% hits | inhibition, % at 5.9 µM | Protein phosphatase methylesterase 1 (Homo sapiens), Q9Y570;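 active = inhibition above the campaign mean of all compounds plus 3 SD, cut at about 26% in these data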;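 also: competitive labeling of PME-1 active site by serine hydrolase directed probe; 0% = PME-1 with DMSO and 100% = wells lacking PME-1 enzyme; inhibitors block probe labeling so polarization falls and inhibition rises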
Target sequence (Q9Y570 whole entry, looked up): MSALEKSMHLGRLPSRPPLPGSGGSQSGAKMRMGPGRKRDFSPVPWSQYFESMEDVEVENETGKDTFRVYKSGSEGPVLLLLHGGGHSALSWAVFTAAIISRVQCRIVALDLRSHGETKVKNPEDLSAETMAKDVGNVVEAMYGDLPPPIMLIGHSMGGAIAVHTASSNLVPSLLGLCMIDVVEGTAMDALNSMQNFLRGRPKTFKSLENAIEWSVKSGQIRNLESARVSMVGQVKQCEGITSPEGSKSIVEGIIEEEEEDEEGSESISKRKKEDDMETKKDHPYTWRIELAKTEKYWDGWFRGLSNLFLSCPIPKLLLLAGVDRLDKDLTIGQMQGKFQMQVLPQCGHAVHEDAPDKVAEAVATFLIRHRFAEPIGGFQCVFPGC
PAFAH2 confirm: PAFAH2 enzyme inhibitors, confirmation, biochemical, fluorescence polarization, human; shares compounds with PAFAH2 inh; recombinant PAFAH2, FP-rhodamine activity probe; inhibition, % at 3.39 µM; 2,300 compounds, 65% hits; AID 493030, 2011;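 active = mean inhibition over three repeats above a set limit taken from the earlier primary screen, cut at about 30% in these data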;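 also: inhibitor blocks binding of rhodamine activity probe so polarization falls; 0% = enzyme with DMSO and 100% = wells lacking PAFAH2 protein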
An asterisk follows results filed as active. In the library only some 2.8% were active in any assay of this set; here they are far more common.

Screening CC(=O)NCCc1nc2cc(NS(=O)(=O)c3ccccc3)ccc2n1C returned PAFAH2 inh -5, Fam108B inh 0, pPAFAH FP inh 2, PAFAH1B2 FP inh 6, PAFAH1B3 inh 8 and PME-1 primary 2.
Screening O=C(COC(=O)c1ccccc1SCC(=O)N1CCCC1)Nc1ccc(OC(F)F)cc1 returned PAFAH2 inh 73*, Fam108B inh 1, pPAFAH FP inh 23, PAFAH1B2 FP inh 4, PAFAH1B3 inh 0, PME-1 primary 0 and PAFAH2 confirm 76*.
`CCN(CC)C(=O)/C=C/c1ccc(OC)c(S(=O)(=O)N2CCCCC2)c1` gave PAFAH2 inh -1, Fam108B inh 1, pPAFAH FP inh 4, PAFAH1B2 FP inh -2, PAFAH1B3 inh -4 and PME-1 primary 6.
O=C(N/C(=C/c1cccc([N+](=O)[O-])c1)C(=O)N1CCOCC1)c1ccc(Br)cc1 was read as PAFAH2 inh 3, Fam108B inh 8, pPAFAH FP inh 1, PAFAH1B2 FP inh -4, PAFAH1B3 inh 8 and PME-1 primary 9.
Screening COc1ccc2cc(C(C)C(=O)NC3CCC(O)CC3)ccc2c1 (centres undefined) returned PAFAH2 inh -3, Fam108B inh -2, pPAFAH FP inh 6, PAFAH1B2 FP inh 6, PAFAH1B3 inh 9 and PME-1 primary 0.
Screening COC(=O)Nc1ccccc1C(=O)N1CCC(O)(c2ccc(Cl)cc2)CC1 returned PAFAH2 inh -1, Fam108B inh 1, pPAFAH FP inh 0, PAFAH1B2 FP inh -2, PAFAH1B3 inh -1 and PME-1 primary 17.
For Cc1cc(-c2ccc(C(C)C)c(S(=O)(=O)N3CCN(c4ccccn4)CC3)c2)on1 the results were PAFAH2 inh 12, Fam108B inh -6, pPAFAH FP inh -1, PAFAH1B2 FP inh 0, PAFAH1B3 inh 1 and PME-1 primary 1.
For Cc1ccc(C(C)c2c(C)c([N+](=O)[O-])cc(C)c2[N+](=O)[O-])cn1 (centres undefined) the results were PAFAH2 inh 7, Fam108B inh 2, pPAFAH FP inh -1, PAFAH1B2 FP inh 5, PAFAH1B3 inh 3 and PME-1 primary -2.
CCc1cc2c(=O)oc(-c3ccc(F)cc3)nc2s1 was read as PAFAH2 inh 82*, Fam108B inh -11, pPAFAH FP inh 14, PAFAH1B2 FP inh -6, PAFAH1B3 inh -2, PME-1 primary -10 and PAFAH2 confirm 84*.
Screening COC(=O)c1[nH]c2c(c1C)C(=O)CC(c1cccc(OC)c1)C2 (centres undefined) returned PAFAH2 inh 1, Fam108B inh 4, pPAFAH FP inh 4, PAFAH1B2 FP inh 9, PAFAH1B3 inh 0 and PME-1 primary 1.
`CC(=O)Nc1ccc(C(=O)OCC(=O)c2ccc(F)cc2)cc1` gave PAFAH2 inh 38*, Fam108B inh -1, pPAFAH FP inh -9, PAFAH1B2 FP inh 5, PAFAH1B3 inh 5, PME-1 primary -1 and PAFAH2 confirm 36*.
Cc1nc2sc3c(c2c(=O)o1)CCC3 was read as PAFAH2 inh 60*, Fam108B inh 10, pPAFAH FP inh -7, PAFAH1B2 FP inh 8, PAFAH1B3 inh 4, PME-1 primary -2 and PAFAH2 confirm 50*.
COc1ccc(-c2cc(C(=O)N(C)CC(=O)Nc3cccc(F)c3)c3ccccc3n2)cc1 was read as PAFAH2 inh -3, Fam108B inh -9, pPAFAH FP inh -7, PAFAH1B2 FP inh -1, PAFAH1B3 inh -2 and PME-1 primary -12.
COc1ccc(C(=O)OCC(=O)Nc2cccc(C(C)=O)c2)c(OC)c1OC was read as PAFAH2 inh 83*, Fam108B inh 2, pPAFAH FP inh 10, PAFAH1B2 FP inh 0, PAFAH1B3 inh 8, PME-1 primary 7 and PAFAH2 confirm 86*.
For CN(C)c1ccc(C(=O)OCC(=O)NCC2CCCO2)cc1 (centres undefined) the results were PAFAH2 inh 62*, Fam108B inh 3, pPAFAH FP inh 8, PAFAH1B2 FP inh 1, PAFAH1B3 inh 2, PME-1 primary -1 and PAFAH2 confirm 56*.
O=C(CCc1ccccc1)Nc1ccccc1C(=O)NCc1ccco1 was read as PAFAH2 inh 30*, Fam108B inh 6, pPAFAH FP inh 5, PAFAH1B2 FP inh 2, PAFAH1B3 inh 5, PME-1 primary 5 and PAFAH2 confirm 30*.
Screening COc1ccc(/C=N\NC(=O)c2ccc(=O)[nH]n2)cc1O returned PAFAH2 inh 7, Fam108B inh 8, pPAFAH FP inh 2, PAFAH1B2 FP inh -1, PAFAH1B3 inh 1 and PME-1 primary -1.
`CCOCc1c(C(=O)OCC(=O)Nc2ccc(C)c(S(=O)(=O)N(C)C)c2)oc2ccccc12` gave PAFAH2 inh 58*, Fam108B inh -7, pPAFAH FP inh 2, PAFAH1B2 FP inh 6, PAFAH1B3 inh 4, PME-1 primary 7 and PAFAH2 confirm 45*.
Screening Cc1ccc(C(=O)OCc2nnc(-c3ccccc3)o2)o1 returned PAFAH2 inh 44*, Fam108B inh 3, pPAFAH FP inh 5, PAFAH1B2 FP inh -1, PAFAH1B3 inh -3, PME-1 primary 4 and PAFAH2 confirm 33*.
Screening CC(C)(C)NC(=O)COC(=O)c1ccc(Cl)nc1 returned PAFAH2 inh 2, Fam108B inh 7, pPAFAH FP inh 6, PAFAH1B2 FP inh -3, PAFAH1B3 inh -1 and PME-1 primary -4.
Screening COc1ccccc1NS(=O)(=O)c1cccc(NS(=O)(=O)c2cc(C(=O)O)ccc2OC)c1 returned PAFAH2 inh 0, pPAFAH FP inh 0, PAFAH1B2 FP inh 4 and PAFAH1B3 inh 6.
For O=C(N/N=C/c1cc([N+](=O)[O-])ccc1O)C1CCCCC1 the results were PAFAH2 inh 59*, Fam108B inh 7, pPAFAH FP inh 8, PAFAH1B2 FP inh 9, PAFAH1B3 inh 7, PME-1 primary -3 and PAFAH2 confirm 41*.
For CC(C)C(NC(=O)Nc1ccccc1)C(=O)Nc1cccc(S(=O)(=O)N(C)C)c1 (centres undefined) the results were PAFAH2 inh 7, Fam108B inh -1, pPAFAH FP inh 8, PAFAH1B2 FP inh -4, PAFAH1B3 inh 9 and PME-1 primary -1.
`COc1ccc(CNC(=O)C(=O)NCC2CCCN2S(=O)(=O)c2cccs2)cc1` (centres undefined) gave PAFAH2 inh -2, Fam108B inh -2, pPAFAH FP inh 3, PAFAH1B2 FP inh 5, PAFAH1B3 inh 7 and PME-1 primary 3.
